# Laboratory results as given in PubChem BioAssay AID1159580 (chemical genetic matrix, 2015).
# Among all 5,500 compounds or so, about 2,000 (36%) were called active. About 18% were inconclusive and are not listed. This is one part of the list. Unmarked numbers belong to inactive results. Cut-off read from the data, not from the text of the source: active = normalized growth mostly below about 0.91 (no sharp cut-off); inconclusive = no clear call, values can overlap the other calls; inactive = mostly above about 0.92.
# Experiment: chemical genetic growth profiling, strain panel (AID 1159580);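 note: tested at 20 µM; growth read once vehicle control cultures reached saturation at 30 °C; 1 = growth at the plate median or of vehicle wells; lower values mean less growth of the strain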
# Conditions: growth OD
compound,measurement,setting,value
CC(=O)Oc1cc(-c2coc3cc(OC(C)=O)c(OC(C)=O)c(OC(C)=O)c3c2=O)cc(OC(C)=O)c1OC(C)=O,normalized growth,"S. cerevisiae deletion strains, locus YKL009W, strain mrt4, hits give low values",1.05
same,normalized growth,"S. cerevisiae deletion strains, locus YKL068W, hits give low values",1.01
same,normalized growth,"S. cerevisiae deletion strains, locus YKL085W, strain MDH1 (second series), hits give low values",1.01
same,normalized growth,"S. cerevisiae deletion strains, locus YKL085W, strain MDH1, hits give low values",1.01
same,normalized growth,"S. cerevisiae deletion strains, locus YKL160W, strain elf1, hits give low values",0.926
same,normalized growth,"S. cerevisiae deletion strains, locus YKL190W, strain CNB1, hits give low values",0.888 (active)
same,normalized growth,"S. cerevisiae deletion strains, locus YKR001C, strain vps1, hits give low values",0.962
same,normalized growth,"S. cerevisiae deletion strains, locus YKR026C, strain gcn3, hits give low values",0.979
same,normalized growth,"S. cerevisiae deletion strains, locus YKR091W, strain srl3, hits give low values",0.985
same,normalized growth,"S. cerevisiae deletion strains, locus YLL001W, strain dnm1, hits give low values",0.918
same,normalized growth,"S. cerevisiae deletion strains, locus YLL026W, hits give low values",0.966
same,normalized growth,"S. cerevisiae deletion strains, locus YLL041C, strain sdh2, hits give low values",0.967
same,normalized growth,"S. cerevisiae deletion strains, locus YLR027C, strain aat2, hits give low values",0.964
same,normalized growth,"S. cerevisiae deletion strains, locus YLR039C, strain RIC1, hits give low values",0.635 (active)
same,normalized growth,"S. cerevisiae deletion strains, locus YLR058C, strain SHM2, hits give low values",0.272 (active)
same,normalized growth,"S. cerevisiae deletion strains, locus YLR102C, strain apc9, hits give low values",1.03
same,normalized growth,"S. cerevisiae deletion strains, locus YLR113W, strain HOG1, hits give low values",1.11
same,normalized growth,"S. cerevisiae deletion strains, locus YLR221C, strain rsa3, hits give low values",0.911
same,normalized growth,"S. cerevisiae deletion strains, locus YLR258W, strain gsy2, hits give low values",0.963
same,normalized growth,"S. cerevisiae deletion strains, locus YLR262C, strain YPT6 (second series), hits give low values",0.887
same,normalized growth,"S. cerevisiae deletion strains, locus YLR262C, strain YPT6, hits give low values",0.89
same,normalized growth,"S. cerevisiae deletion strains, locus YLR268W, strain sec22, hits give low values",0.889
same,normalized growth,"S. cerevisiae deletion strains, locus YLR320W, strain mms22, hits give low values",0.9
same,normalized growth,"S. cerevisiae deletion strains, locus YLR342W, strain FKS1 (second series), hits give low values",0.659 (active)
same,normalized growth,"S. cerevisiae deletion strains, locus YLR342W, strain FKS1, hits give low values",0.904 (active)
same,normalized growth,"S. cerevisiae deletion strains, locus YLR357W, strain rsc2, hits give low values",0.77 (active)
same,normalized growth,"S. cerevisiae deletion strains, locus YLR370C, strain arc18, hits give low values",0.909 (active)
same,normalized growth,"S. cerevisiae deletion strains, locus YLR371W, strain rom2, hits give low values",0.801 (active)
same,normalized growth,"S. cerevisiae deletion strains, locus YLR384C, strain iki3, hits give low values",0.965
same,normalized growth,"S. cerevisiae deletion strains, locus YLR418C, strain cdc73, hits give low values",0.782 (active)
same,normalized growth,"S. cerevisiae deletion strains, locus YML016C, strain PPZ1, hits give low values",0.71 (active)
same,normalized growth,"S. cerevisiae deletion strains, locus YML032C, strain rad52, hits give low values",0.83 (active)
same,normalized growth,"S. cerevisiae deletion strains, locus YML120C, strain ndi1, hits give low values",0.898 (active)
same,normalized growth,"S. cerevisiae deletion strains, locus YML124C, strain tub3, hits give low values",1
same,normalized growth,"S. cerevisiae deletion strains, locus YMR058W, strain fet3, hits give low values",0.698 (active)
same,normalized growth,"S. cerevisiae deletion strains, locus YMR078C, strain ctf18, hits give low values",1.01
same,normalized growth,"S. cerevisiae deletion strains, locus YMR125W, strain sto1, hits give low values",1.03
same,normalized growth,"S. cerevisiae deletion strains, locus YMR129W, hits give low values",0.98
same,normalized growth,"S. cerevisiae deletion strains, locus YMR205C, strain PFK2, hits give low values",0.896
same,normalized growth,"S. cerevisiae deletion strains, locus YMR223W, strain ubp8, hits give low values",0.938
same,normalized growth,"S. cerevisiae deletion strains, locus YMR231W, strain pep5, hits give low values",0.924 (active)
same,normalized growth,"S. cerevisiae deletion strains, locus YMR263W, strain SAP30, hits give low values",0.734 (active)
same,normalized growth,"S. cerevisiae deletion strains, locus YMR307W, strain GAS1, hits give low values",0.67
same,normalized growth,"S. cerevisiae deletion strains, locus YNL067W, strain RPL9B, hits give low values",0.848 (active)
same,normalized growth,"S. cerevisiae deletion strains, locus YNL071W, strain lat1, hits give low values",0.979
same,normalized growth,"S. cerevisiae deletion strains, locus YNL183C, strain NPR1, hits give low values",0.988
same,normalized growth,"S. cerevisiae deletion strains, locus YNL209W, strain ssb2, hits give low values",0.785 (active)
same,normalized growth,"S. cerevisiae deletion strains, locus YNL233W, strain BNI4, hits give low values",0.824 (active)
same,normalized growth,"S. cerevisiae deletion strains, locus YNL248C, strain rpa49, hits give low values",0.945
same,normalized growth,"S. cerevisiae deletion strains, locus YNL250W, strain rad50, hits give low values",1.06
same,normalized growth,"S. cerevisiae deletion strains, locus YNL271C, strain bni1, hits give low values",1.01
same,normalized growth,"S. cerevisiae deletion strains, locus YNL298W, strain CLA4, hits give low values",0.998
same,normalized growth,"S. cerevisiae deletion strains, locus YNL307C, strain MCK1, hits give low values",1.02
same,normalized growth,"S. cerevisiae deletion strains, locus YNL322C, strain KRE1 (second series), hits give low values",0.972
same,normalized growth,"S. cerevisiae deletion strains, locus YNL322C, strain KRE1, hits give low values",0.767 (active)
same,normalized growth,"S. cerevisiae deletion strains, locus YNR049C, strain mso1, hits give low values",0.979
same,normalized growth,"S. cerevisiae deletion strains, locus YNR052C, strain pop2, hits give low values",0.658 (active)
same,normalized growth,"S. cerevisiae deletion strains, locus YOL012C, strain htz1",0.316
same,normalized growth,"S. cerevisiae deletion strains, locus YOL147C, strain pex11, hits give low values",0.694 (active)
same,normalized growth,"S. cerevisiae deletion strains, locus YOR001W, strain rrp6, hits give low values",0.859 (active)
same,normalized growth,"S. cerevisiae deletion strains, locus YOR061W, strain CKA2, hits give low values",0.887 (active)
same,normalized growth,"S. cerevisiae deletion strains, locus YOR069W, strain VPS5, hits give low values",0.904 (active)
same,normalized growth,"S. cerevisiae deletion strains, locus YOR070C, strain gyp1, hits give low values",0.937
same,normalized growth,"S. cerevisiae deletion strains, locus YOR080W, strain dia2, hits give low values",0.899 (active)
same,normalized growth,"S. cerevisiae deletion strains, locus YOR083W, strain WHI5, hits give low values",0.908
same,normalized growth,"S. cerevisiae deletion strains, locus YOR106W, strain vam3, hits give low values",0.778 (active)
same,normalized growth,"S. cerevisiae deletion strains, locus YOR136W, strain idh2, hits give low values",1
same,normalized growth,"S. cerevisiae deletion strains, locus YOR144C, strain elg1, hits give low values",0.797 (active)
same,normalized growth,"S. cerevisiae deletion strains, locus YOR184W, strain ser1, hits give low values",0.905
same,normalized growth,"S. cerevisiae deletion strains, locus YOR231W, strain MKK1, hits give low values",1.05
same,normalized growth,"S. cerevisiae deletion strains, locus YOR265W, strain rbl2, hits give low values",0.946
same,normalized growth,"S. cerevisiae deletion strains, locus YOR270C, strain vph1, hits give low values",0.564 (active)
same,normalized growth,"S. cerevisiae deletion strains, locus YOR290C, strain snf2, hits give low values",0.322 (active)
same,normalized growth,"S. cerevisiae deletion strains, locus YOR316C, strain cot1, hits give low values",1.02
same,normalized growth,"S. cerevisiae deletion strains, locus YPL051W, strain arl3, hits give low values",0.847 (active)
same,normalized growth,"S. cerevisiae deletion strains, locus YPL055C, strain LGE1, hits give low values",0.751 (active)
same,normalized growth,"S. cerevisiae deletion strains, locus YPL078C, strain atp4, hits give low values",0.772 (active)
same,normalized growth,"S. cerevisiae deletion strains, locus YPL106C, strain sse1, hits give low values",0.869
same,normalized growth,"S. cerevisiae deletion strains, locus YPL240C, strain hsp82, hits give low values",0.961
same,normalized growth,"S. cerevisiae deletion strains, locus YPL256C, strain CLN2, hits give low values",1.12
same,normalized growth,"S. cerevisiae deletion strains, locus YPR119W, strain clb2, hits give low values",1.03
same,normalized growth,"S. cerevisiae deletion strains, locus YPR141C, strain kar3, hits give low values",1.03
same,normalized growth,"S. cerevisiae deletion strains, locus YPR163C, strain tif3, hits give low values",0.989
same,normalized growth,"S. cerevisiae deletion strains, locus YPR167C, strain met16, hits give low values",0.953
same,normalized growth,"S. cerevisiae deletion strains, strain wtn01, hits give low values",0.882 (active)
same,normalized growth,"S. cerevisiae strains, strain wild type, hits give low values",0.75 (active)
